# Laboratory results as given in PubChem BioAssay (NCATS).
# Where “and” joins values, the source holds several entries; their conditions need not be identical. Identical values can stand only once. Results filed as inconclusive are left out. Calls of active or inactive are those of the source. The call rests on the fitted dose curve; in most records, active means well fitted inhibition curve with a large enough effect in the signal ratio, with a control signal flat (not every such curve was filed as active); inconclusive means small, poorly fitted or top-dose-only effect, or effect the other way, or a change in a side signal; inactive means flat fitted curve, though single readings scatter; the % refers to the signal ratio.
# Molecular target: Thyroid hormone receptor beta (Homo sapiens) (UniProt P10828)
# Sequence (P10828 whole entry, looked up): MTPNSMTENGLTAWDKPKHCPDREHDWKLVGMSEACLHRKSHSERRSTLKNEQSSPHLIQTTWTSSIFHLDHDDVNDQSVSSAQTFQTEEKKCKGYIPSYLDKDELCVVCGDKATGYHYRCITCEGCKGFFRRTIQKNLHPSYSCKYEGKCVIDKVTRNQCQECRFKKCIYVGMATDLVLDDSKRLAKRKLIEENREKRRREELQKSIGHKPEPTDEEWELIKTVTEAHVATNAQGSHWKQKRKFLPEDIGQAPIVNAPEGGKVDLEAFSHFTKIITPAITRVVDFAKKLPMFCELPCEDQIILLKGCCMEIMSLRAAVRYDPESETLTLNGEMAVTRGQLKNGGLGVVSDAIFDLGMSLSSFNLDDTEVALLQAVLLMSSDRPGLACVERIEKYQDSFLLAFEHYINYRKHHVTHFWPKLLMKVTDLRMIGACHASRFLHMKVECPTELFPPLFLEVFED
# Assay: qHTS assay for small molecule antagonists of thyroid hormone receptor beta signaling (AID 588547);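 further: cells stimulated with 0.4 nM T3 agonist during compound exposure; series mostly up to about 77 µM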
# Details: TR-UAS-bla HEK293, beta-lactamase ratio, antagonist mode, 18 h
# Excerpt: NIH Chemical Genomics Center [NCGC] U.S. Environmental Protection Agency [EPA] National Institutes of Environmental Health Sciences [NIEHS] National Toxicology Program [NTP] NCGC Assay Overview Thyroid hormone receptor (TR) belongs to nuclear hormone receptor superfamily. There are two subtypes for TR: TR-alpha and TR-beta. TR-beta plays a major role in regulating plasma cholesterol levels and it mediates the biological activities of thyroid hormone. Screening environmental chemicals on TR-beta signaling will provide important information for the mechanism of compound action.
# NCGC Assay Protocol Summary Using a beta-lactamase reporter-gene under control of the TR response element, a cell-based assay [GeneBLAzer TR-UAS-bla-GripTite assay developed by Invitrogen] was used to measure TR-beta signaling in antagonist mode. TR-UAS-bla-GripTite HEK 293 cells were used with assay medium containing 2% charcoal/dextran FBS, 0.1 mM NEAA and 1 mM sodium pyruvate. The assay was performed in clear bottom black Greiner 1536-well plates. Library compounds were measured for their ability to inhibit the reporter gene activity. Compounds were screened in a titration series in 1536-well format. The fluorescence intensity (405 nm excitation, 460/530 nm emission) was measured using an EnVision plate reader. […] Concentration-response titration points for each compound were fitted to the Hill equation yielding concentrations of half-maximal inhibition (IC50) and maximal response (efficacy) values. qHTS protocol for TR-beta beta-lactamase assay in antagonist mode [Step] [Parameter] [Value] [Description] 1. Reagent; 5 uL; 2500 cells/well 2. Incubation; 37 C for 4 hrs 3. Compounds; 23 nL; 0.59 nM to 92 uM 4. Controls (DMSO); 23 nL 5. Agonist (Stimulator); 1uL; T3 at 0.4nM (final) concentrations 6. Incubation; 37 C for 18 hrs 7. Detection reagent; 1 uL of CCF4-dye 8. Incubation; RT for 2 hrs 9. Detection; Fluorescence; Envision plate reader
# On the % scale 0 is the no-effect control and ±100 the full control effect.
row,SMILES,activity change % (negative = inhibition)
1,COc1cc2c(c(OC)c1OC)-c1ccc(OC)c(=O)cc1[C@@H](NC(C)=O)CC2,-20.1% (inactive)
2,Oc1ccccc1-c1ccccc1,19.4% (inactive) and 13.4% (inactive)
3,c1ccc2c(c1)Nc1ccccc1S2,5.64% (inactive) and -8.66% (inactive)
4,CCOP(=S)(OCC)Oc1cc(C)nc(C(C)C)n1,-8.33% (inactive) and 8.71% (inactive)
5,CN(C)CCC=C1c2ccccc2CCc2ccccc21,-28.2% (inactive)
6,Oc1cccc2cccnc12,-18.8% (inactive) and -22.1% (inactive)
7,OCCOc1ccccc1,12.7% (inactive) and 7.54% (inactive) and 6.22% (inactive)
8,Oc1ccc(Cl)cc1Cc1ccccc1,-6.58% (inactive) and 9.11% (inactive)
9,CNCC(O)c1ccc(O)cc1 (stereo unspecified),3.5% (inactive)
10,CCCC(C)(COC(N)=O)COC(=O)NC(C)C (stereo unspecified),4.32% (inactive) and -7.39% (inactive)
11,C[C@]12CCC(=O)C(O)=C1CC[C@@H]1[C@@H]2CC[C@]2(C)C(=O)CC[C@@H]12,9.32% (inactive)
